In PubChem BioAssay (NCATS):
Inconclusive results are not listed. The source made the active and inactive calls. The call rests on the fitted dose curve; in most records, active means well fitted inhibition curve with a large enough effect; inconclusive means small, poorly fitted or top-dose-only effect; inactive means flat fitted curve, though single readings scatter.

Each molecule was assayed against Lysine-specific demethylase 5B (Homo sapiens) (UniProt Q9UGL1) (assay: Optimization screen for KDM5B Histone Demethylases FDH coupled qHTS against the LOPAC library (AID 1347166)). Details: KDM5B demethylation, FDH-coupled NADH fluorescence (FDH is formaldehyde dehydrogenase); series mostly up to 57.5 µM.
Lysine-specific demethylase 5B (Homo sapiens), sequence (Q9UGL1 whole entry, looked up): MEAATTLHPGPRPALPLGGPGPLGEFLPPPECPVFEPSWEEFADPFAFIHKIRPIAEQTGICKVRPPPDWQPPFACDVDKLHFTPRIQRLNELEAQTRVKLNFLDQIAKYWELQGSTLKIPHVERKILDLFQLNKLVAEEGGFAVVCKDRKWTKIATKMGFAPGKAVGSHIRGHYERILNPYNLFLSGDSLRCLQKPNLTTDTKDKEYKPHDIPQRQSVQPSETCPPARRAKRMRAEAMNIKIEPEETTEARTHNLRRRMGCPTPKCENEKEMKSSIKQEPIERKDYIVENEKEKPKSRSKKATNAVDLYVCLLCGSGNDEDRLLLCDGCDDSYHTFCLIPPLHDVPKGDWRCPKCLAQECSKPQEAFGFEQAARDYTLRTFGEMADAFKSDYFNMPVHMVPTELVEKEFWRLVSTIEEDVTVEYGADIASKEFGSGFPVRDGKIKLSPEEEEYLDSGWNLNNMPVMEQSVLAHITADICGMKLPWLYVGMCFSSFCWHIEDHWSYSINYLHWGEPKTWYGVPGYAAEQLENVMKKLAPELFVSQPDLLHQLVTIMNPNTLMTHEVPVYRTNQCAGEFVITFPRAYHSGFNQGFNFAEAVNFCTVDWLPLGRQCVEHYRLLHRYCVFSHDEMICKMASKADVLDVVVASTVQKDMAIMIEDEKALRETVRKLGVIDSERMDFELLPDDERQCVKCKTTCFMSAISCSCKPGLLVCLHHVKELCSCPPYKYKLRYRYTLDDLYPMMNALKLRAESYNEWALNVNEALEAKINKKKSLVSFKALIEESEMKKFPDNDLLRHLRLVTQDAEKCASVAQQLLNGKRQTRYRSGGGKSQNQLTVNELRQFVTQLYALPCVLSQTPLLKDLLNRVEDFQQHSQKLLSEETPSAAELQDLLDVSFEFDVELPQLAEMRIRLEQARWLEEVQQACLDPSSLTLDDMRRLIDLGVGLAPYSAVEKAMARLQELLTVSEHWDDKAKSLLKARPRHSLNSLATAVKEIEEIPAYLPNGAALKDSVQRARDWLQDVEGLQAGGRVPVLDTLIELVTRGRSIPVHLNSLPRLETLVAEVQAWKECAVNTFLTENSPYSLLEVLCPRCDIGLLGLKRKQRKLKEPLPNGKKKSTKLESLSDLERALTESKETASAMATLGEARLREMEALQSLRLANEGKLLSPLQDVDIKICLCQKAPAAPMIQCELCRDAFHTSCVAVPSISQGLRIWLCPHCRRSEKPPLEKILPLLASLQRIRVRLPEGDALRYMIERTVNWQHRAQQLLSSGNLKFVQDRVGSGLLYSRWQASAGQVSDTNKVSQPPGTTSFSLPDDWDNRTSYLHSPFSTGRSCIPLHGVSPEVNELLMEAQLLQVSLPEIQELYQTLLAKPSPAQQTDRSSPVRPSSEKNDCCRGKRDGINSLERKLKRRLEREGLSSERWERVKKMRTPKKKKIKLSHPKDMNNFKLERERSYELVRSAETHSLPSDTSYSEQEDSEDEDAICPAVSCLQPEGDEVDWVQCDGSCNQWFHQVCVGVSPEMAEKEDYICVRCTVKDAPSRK
Summary of the method: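 KDM5BDeltaAP (200nM final) in 50mM HEPES pH 7.5, 0.01% Tween-20 was preincubated with compound for 10 min at room temperature. A substrate mix of 12.5uM H3K4Me3, 25uM a-ketoglutarate, ascorbate, Fe2+, NAD+ and formaldehyde dehydrogenase was then added. NADH fluorescence (340/450 nm) was read initially and after 30 min.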
With NC(N)=NOCCC(N)C(=O)O (stereo not drawn) the outcome was “inactive”. With Cc1c(C(=O)c2cccc3ccccc23)c2cccc3c2n1[C@H](CN1CCOCC1)CO3 the outcome was “inactive”. For O=C(O)[C@@H]1CCN1, the outcome was “inactive”. With CC(C)NC(C)Cc1ccc(I)cc1 (stereo not drawn) the outcome was “inactive”. For c1ccc2sc(C3(N4CCCCC4)CCCCC3)cc2c1, the outcome was “inactive”. In the case of C#CCOC(=O)C1=CCCN(C)C1, the outcome is reported as “inactive”. In the case of NC(CP(=O)(O)O)C(=O)O (stereo not drawn), the outcome is reported as “inactive”. For CCCN(CCC)[C@@H]1CCc2ccc(O)cc2C1, the outcome was “inactive”. For C[N+]1(C)C2CCC1CC(OC(=O)C(CO)c1ccccc1)C2 (stereo not drawn), the outcome was “inactive”. CN[C@@H]1C[C@@H](c2ccc(Cl)c(Cl)c2)c2ccccc21 was tested, and the outcome was “inactive”. In the case of CC[C@@H](C(N)=O)N1CCCC1=O, the outcome is reported as “inactive”. With NC(CCP(=O)(O)O)C(=O)O (stereo not drawn) the outcome was “inactive”. CCCCc1ccc(C(=O)O)nc1 was tested, and the outcome was “inactive”. In the case of NCc1cc(=O)[nH]o1, the outcome is reported as “inactive”. With c1ccc(CCCN2CCN(CCOC(c3ccccc3)c3ccccc3)CC2)cc1 the outcome was “inactive”. C=CCN1CC[C@]23CCCCC2[C@H]1Cc1ccc(O)cc13 (stereo partly drawn) was tested, and the outcome was “inactive”. In the case of Cn1cnc(CCN)c1, the outcome is reported as “inactive”. CCCN(CCC)C1CCc2ccc(O)cc2C1 (stereo not drawn) was tested, and the outcome was “inactive”. With C[C@@H](N)Cc1cnc[nH]1 the outcome was “inactive”. For O=C(Cc1ccc(Cl)c(Cl)c1)N1CCCCC1CN1CCCC1 (stereo not drawn), the outcome was “inactive”. C[C@]12CCC3C(CC[C@H]4C[C@H](O)CC[C@]34C)C1CC[C@@H]2C(=O)CO (stereo partly drawn) was tested, and the outcome was “inactive”. With NC(=O)CN1CC(O)CC1=O (stereo not drawn) the outcome was “inactive”. For Oc1ccc2c3c1O[C@H]1c4[nH]c5c(c4C[C@@]4(O)[C@@H](C2)N(CC2CC2)CC[C@]314)C[C@@]1(O)[C@H]2Cc3ccc(O)c4c3[C@@]1(CCN2CC1CC1)[C@H]5O4, the outcome was “inactive”.
